# Screens (PubChem)
# Bim-Bcl-W: human Bim-Bcl-W interaction inhibition | bead-based flow cytometry, Bim peptide-Bcl-W binding | inhibition, % at 10 µM | 0.02% of 190,000 active | AID 952;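 also: 0% = bound tracer without compound and 100% = peptide blocker; higher means less fluorescent Bim peptide bound to Bcl-W beads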
# Target sequence (Q92843 whole entry, looked up): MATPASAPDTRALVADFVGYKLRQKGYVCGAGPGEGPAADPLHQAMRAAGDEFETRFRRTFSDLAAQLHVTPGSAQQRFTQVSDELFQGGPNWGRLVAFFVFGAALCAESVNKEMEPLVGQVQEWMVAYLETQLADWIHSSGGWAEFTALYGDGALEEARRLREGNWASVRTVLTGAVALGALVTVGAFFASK
# Bcl-B Bim block: human Bim-Bcl-B interaction inhibition; 0.073% of 190,000 active; bead-based flow cytometry, Bim peptide-Bcl-B binding; inhibition, % at 10 µM;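 also: 0% = tracer peptide without compound and 100% = reference inhibitor peptide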
# Bim-Bcl-XL: human Bim-Bcl-XL interaction inhibition | Q07817 | Bim peptide-Bcl-XL binding, bead flow cytometry, fluorescence | 0.04% of 190,000 active | inhibition, % at 10 µM
# Bim-Bfl-1: inhibitors of Bim-Bfl-1 interaction, human; Q16548; Bead-based flow cytometry, Bim-Bfl-1 binding inhibition; inhibition, % at 10 µM; 0.12% of 190,000 active; AID 1008;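 also: 0% = wells without compound plus tracer and 100% = blocker peptide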
# Bim-Bcl-2: inhibitors of Bim-Bcl-2 interaction, human; Bead-based flow cytometry, Bim peptide-Bcl-2 binding; inhibition, % at 10 µM; 0.06% of 190,000 active; AID 950; in the data active = inhibition above about 40%;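 also: 0% = no compound wells with probe peptide and 100% = reference peptide inhibitor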
# Furin inh: human furin inhibition | 0.061% of 220,000 active | P09958 | inhibition, % at 20 µM or 30 µM | purified furin, fluorogenic substrate cleavage | AID 463115; in the data active = inhibition above about 25%
# * marks the source's active call; other numbers are inactive results; x = no result given. A selection: hits, their analogues and other compounds. The true share with any hit is near 0.21%. Rule as the data show it, unless noted: active = inhibition above about 40%.
SMILES,Bim-Bcl-W,Bcl-B Bim block,Bim-Bcl-XL,Bim-Bfl-1,Bim-Bcl-2,Furin inh
CC(C)CN1CCN(Cc2ccc(F)cc2Cl)CC1CCO (stereo not drawn),x,x,x,x,x,-14
CCCCN1CCC(O)(c2ccccc2)C(C(=O)c2ccccc2)C1 (stereo not drawn),-10,-7,-7,-12,-2,34*
Cc1nnc(SCc2nc3ccccc3c(=O)n2-c2ccccc2Cl)n1N,-2,0,-4,-2,-1,26*
CN1/C(=C\C=C2C(=O)NC(=O)NC2=O)C(C)(C)c2ccccc21,-1,1,0,4,2,28*
COP(=O)(CC(=O)O)c1ccccc1 (stereo not drawn),36,95*,51*,-3,26,-24
O=C1NC(=O)C(Cc2cccs2)C(=O)N1,5,0,2,0,1,-15
CN1CCCC(C(=O)c2ccc(Cl)cc2)C1 (stereo not drawn),-2,-7,-4,-7,-3,-27
O=C(O)CP(=O)(O)c1ccc(Cl)cc1,2,-3,-3,0,-3,-13
C=CCn1c(O)c(/C=N/NC(=O)c2ccncc2)c(=O)[nH]c1=O,x,x,x,x,x,36*
c1ccc(-c2nc(N3CCOCC3)s[n+]2-c2ccccc2)cc1,7,-44,9,52*,14,-13
C/C=C1/CC(C)C(C)(O)C(=O)OCC2CCN3CCC(OC1=O)C23 (stereo not drawn),-4,0,0,1,0,-14
O=C(N/N=C/c1c(O)n(Cc2ccccc2)c(=O)[nH]c1=O)c1ccncc1,x,x,x,x,x,3
